# Measurements reported in PubChem BioAssay (NCATS).
# Results filed as inconclusive are left out. Where a call stands in place of a potency, no number is given. Calls of active or inactive are those of the source. Calls follow the shape of the dose curve; as a rule, active = well fitted cell-killing curve with a large enough effect; inconclusive = small, poorly fitted or top-dose-only effect, or effect the other way; inactive = flat fitted curve, though single readings scatter.
# Assay: MultiTox-Fluor Cytotoxicity Assay - LYMP1-002 - Live Cells (AID 955)
# Details: LYMP1-002 lymphoblastoid live-cell protease fluorescence viability; series mostly up to 46.1 µM
# From the text: NIH Chemical Genomics Center [NCGC]
# NIH Molecular Libraries Screening Centers Network [MLSCN]
# National Institutes of Environmental Health Sciences [NIEHS]
# National Toxicology Program [NTP]
# We have developed a 1536-well cell-based assay for quantitative high throughput screening (qHTS) against a number of cell lines to determine in vitro cytotoxicity of small molecules. This particular assay uses a human lymphoblastoid cell line (LYMP1-002) purchased from Coriell Institute.
# NCGC Assay Protocol Summary:
# The MultiTox-Fluor Cytotoxicity Assay (Promega) is a homogeneous method to simultaneously measure the relative number of live and dead cells in culture by detecting changes in cell membrane integrity. There are two fluorogenic peptide substrates in the assay reagent. Viable cells are determined when the cell-permeant substrate (GF-AFC) enters the cell and is cleaved by protease from live cells resulting in liberated fluorophore. This live-cell protease activity restricted to viable cells is proportional to cell number. The dead cells are determined by using fluorogenic cell-impermeant peptide substrate (bis-AAF-R110) which cleaved by dead cell proteases leaking from damaged cell membrane.
# Using the MultiTox-Fluor Cytotoxicity Assay, the relative number of live cells was measured in the lymphoblastoid cell line with complete culture medium following compound treatment for 16 hours. The assay was performed in opaque black Kalypsys 1536-well plates. In the screen, tetraoctylammonium bromide was used as positive control. Library compounds were measured for their ability to cause acute toxicity in the cell line, as reflected by a decrease in live cell protease activity, in a concentration-dependent manner. […] AC50 values were determined from concentration-response data modeled with the standard Hill equation.
# qHTS protocol for MultiTox-Fluor Cytotoxicity assay
# [Step] [Parameter] [Value] [Description]
# 1. Reagent; 5 uL; 2500 lymphoblastoid cells/well
# 2. Time; 5 hr; 37 C incubation
# 4. Controls; 23 nL; Tetraoctylammonium bromide 6.4pM to 92 uM
# 5. Time; 16 hr; 37 C incubation
# 6. Reagent; 5 uL; MuliTox-Fluor Assay reagent
# 7. Time; 60 min; Room Temperature
# 8. Detection; live-cell fluorescence (Ex/Em=405/510); EnVision plate reader
# Keywords: cell viability, cytotoxicity, lymphoblastoid cell line, fluorescence, NTPHTS, NTPHTS_NCGC, NIEHS, EPA, DSSTox, MLSMR, MLSCN, NIH Roadmap, qHTS, NCGC
# Potency is read from the fitted curve at half-maximal effect.
row,SMILES,Potency
1,O=S(=O)(c1ccc(Cl)cc1)c1ccc(Cl)cc1,inactive
2,OCCCBr,inactive
3,CCOP(=O)(NC(C)C)Oc1ccc(SC)c(C)c1 (stereo unspecified),inactive
4,CN(C)NC(=O)CCC(=O)O,inactive
5,c1cc2ccc3cccc4ccc(c1)c2c34,inactive
6,O=C(O)C(Cl)Cl,inactive
7,O=[N+]([O-])c1c2ccccc2cc2ccccc12,inactive
8,O=[N+]([O-])c1cc([N+](=O)[O-])c2ccccc2c1,inactive
9,Nc1ccc([N+](=O)[O-])cc1,inactive
10,Nc1ccc(Cl)cc1N,inactive
11,COc1ccc(C(c2ccc(OC)cc2)C(Cl)(Cl)Cl)cc1,inactive
12,CN(C)[C@@H]1C(=O)C(C(N)=O)=C(O)[C@@]2(O)C(=O)C3=C(O)c4c(O)cccc4[C@@](C)(O)[C@H]3[C@H](O)[C@@H]12,inactive
13,COC(C)(C)CCCC(C)C/C=C/C(C)=C/C(=O)OC(C)C (stereo unspecified),inactive
14,O=C(O)COc1ccccc1,inactive
15,CCOCCOC(C)=O,inactive
16,CCCCCCCCc1ccc(O)cc1,inactive
17,C1CCC(NC2CCCCC2)CC1,inactive
18,Nc1ccc(Sc2ccc(N)cc2)cc1,inactive
19,CC(C)(O)C(=O)Nc1ccc([N+](=O)[O-])c(C(F)(F)F)c1,inactive
20,CCCCC(CC)COC(=O)c1ccccc1C(=O)OCC(CC)CCCC (stereo unspecified),inactive
21,C=CC(=O)NCNC(=O)C=C,inactive
22,CC(=O)[O][Hg][c]1ccccc1,3.16 µM (active)
23,Nc1ccc(Cl)cc1,inactive
24,CCCCOC(=O)c1ccccc1C(=O)OCc1ccccc1,inactive
25,Cc1cc(O)ccc1Cl,inactive
26,O=[N+]([O-])c1c(Cl)c(Cl)cc(Cl)c1Cl,inactive
